Calls of active or inactive are those of the source.
Legend:
[1] = small molecules captured by biotinylated probe aFSTL3 – biochemical, small-molecule microarray, fluorescence 635/667, stem cell growth factor project, primary screen (AID 1064); settings: higher = more signal;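 note: measures binding of the biotinylated anti-FSTL3 antibody to printed compounds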
[2] = binders from COS7 lysate, DM2A8 probe, primary screen, torsin A project, cell lysate, small-molecule microarray, fluorescence 635/667 (AID 1065); settings: higher = more signal, COS7 lysate expressing mutant human TOR1A
[3] = small molecules captured by biotinylated probe aFGF2 – biochemical, small-molecule microarray, fluorescence 635/667, stem cell growth factor project, primary screen (AID 1067); settings: higher = more signal;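 note: measures binding of biotinylated aFGF2 protein to printed compounds on slides; z-score merges feature fluorescence and signal-to-noise across triplicate slides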
[4] = small molecules captured by biotinylated probe aFGF10 – biochemical, small-molecule microarray, fluorescence 635/667, stem cell growth factor project, primary screen (AID 1071); settings: higher = more signal;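 note: score merges 667 nm spot intensity and signal to noise from triplicate slides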
[5] = biological target: Neurogenic locus notch homolog protein 2 (Homo sapiens) (UniProt Q04721); assay: small molecules binding Notch2 protein – biochemical, small-molecule microarray, 635 nm fluorescence, stem cell growth factors, primary screen (AID 1073); settings: higher = more signal
[6] = biological target: Pro-neuregulin-1, membrane-bound isoform (Homo sapiens) (UniProt Q02297); assay: small molecules binding neuregulin-1 protein – biochemical, small-molecule microarray, fluorescence 635/667, psychiatric disease protein project, primary screen (AID 1075); settings: NRG1 binding, 635 nm fluorescence, higher = more signal;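 note: score combines 667 nm spot fluorescence with signal to noise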
[7] = system: Neuregulin-1 EGF-like domain; assay: small molecules binding NRG1 EGF domain – biochemical, small-molecule microarray, 635 nm fluorescence, primary screen (AID 1081); settings: higher = more signal;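 note: binding of the protein to compounds printed on small-molecule microarray slides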
[8] = FRG1 expression reporter modulators in myotubes – cell-based, C2C12 myotubes, firefly/Renilla luciferase, luminescence, FRG1 inhibition for FSHD, primary screen (AID 1084); settings: FRG1 promoter luciferase, higher = more signal, called active from +8 up or from −8 down
[9] = small molecules captured by biotinylated probe aFST – biochemical, small-molecule microarray, fluorescence 635/667, stem cell growth factor project, primary screen (AID 1086); settings: higher = more signal;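 note: score merges 667 nm fluorescence with signal-to-noise of each printed compound spot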
[10] = binders of probe aHhip on microarray, primary screen, stem cell growth factor project, biochemical, small-molecule microarray, fluorescence 635/667 (AID 1087); settings: higher = more signal;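 note: score merges spot fluorescence at 667nm with spot signal to noise ratio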

Sequence of Pro-neuregulin-1, membrane-bound isoform (Homo sapiens) (Q02297 whole entry, looked up, the tested form may be a part, canonical isoform): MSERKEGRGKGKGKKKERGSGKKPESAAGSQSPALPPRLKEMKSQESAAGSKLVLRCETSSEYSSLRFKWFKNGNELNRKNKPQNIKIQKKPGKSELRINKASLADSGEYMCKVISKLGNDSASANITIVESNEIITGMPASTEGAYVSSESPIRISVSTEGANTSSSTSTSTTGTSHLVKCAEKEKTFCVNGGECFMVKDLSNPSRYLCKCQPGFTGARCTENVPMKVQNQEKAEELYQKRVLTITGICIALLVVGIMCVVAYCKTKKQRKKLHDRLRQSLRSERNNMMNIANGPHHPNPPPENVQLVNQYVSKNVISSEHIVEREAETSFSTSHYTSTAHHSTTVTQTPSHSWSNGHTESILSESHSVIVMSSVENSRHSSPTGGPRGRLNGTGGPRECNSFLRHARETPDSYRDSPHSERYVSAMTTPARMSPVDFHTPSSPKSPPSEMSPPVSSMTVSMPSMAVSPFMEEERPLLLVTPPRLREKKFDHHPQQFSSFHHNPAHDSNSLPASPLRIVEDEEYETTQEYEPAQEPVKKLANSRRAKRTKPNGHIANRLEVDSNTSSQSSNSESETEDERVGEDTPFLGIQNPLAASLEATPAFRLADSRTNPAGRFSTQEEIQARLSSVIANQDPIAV
Sequence of Neurogenic locus notch homolog protein 2 (Homo sapiens) (Q04721 whole entry, looked up, canonical isoform): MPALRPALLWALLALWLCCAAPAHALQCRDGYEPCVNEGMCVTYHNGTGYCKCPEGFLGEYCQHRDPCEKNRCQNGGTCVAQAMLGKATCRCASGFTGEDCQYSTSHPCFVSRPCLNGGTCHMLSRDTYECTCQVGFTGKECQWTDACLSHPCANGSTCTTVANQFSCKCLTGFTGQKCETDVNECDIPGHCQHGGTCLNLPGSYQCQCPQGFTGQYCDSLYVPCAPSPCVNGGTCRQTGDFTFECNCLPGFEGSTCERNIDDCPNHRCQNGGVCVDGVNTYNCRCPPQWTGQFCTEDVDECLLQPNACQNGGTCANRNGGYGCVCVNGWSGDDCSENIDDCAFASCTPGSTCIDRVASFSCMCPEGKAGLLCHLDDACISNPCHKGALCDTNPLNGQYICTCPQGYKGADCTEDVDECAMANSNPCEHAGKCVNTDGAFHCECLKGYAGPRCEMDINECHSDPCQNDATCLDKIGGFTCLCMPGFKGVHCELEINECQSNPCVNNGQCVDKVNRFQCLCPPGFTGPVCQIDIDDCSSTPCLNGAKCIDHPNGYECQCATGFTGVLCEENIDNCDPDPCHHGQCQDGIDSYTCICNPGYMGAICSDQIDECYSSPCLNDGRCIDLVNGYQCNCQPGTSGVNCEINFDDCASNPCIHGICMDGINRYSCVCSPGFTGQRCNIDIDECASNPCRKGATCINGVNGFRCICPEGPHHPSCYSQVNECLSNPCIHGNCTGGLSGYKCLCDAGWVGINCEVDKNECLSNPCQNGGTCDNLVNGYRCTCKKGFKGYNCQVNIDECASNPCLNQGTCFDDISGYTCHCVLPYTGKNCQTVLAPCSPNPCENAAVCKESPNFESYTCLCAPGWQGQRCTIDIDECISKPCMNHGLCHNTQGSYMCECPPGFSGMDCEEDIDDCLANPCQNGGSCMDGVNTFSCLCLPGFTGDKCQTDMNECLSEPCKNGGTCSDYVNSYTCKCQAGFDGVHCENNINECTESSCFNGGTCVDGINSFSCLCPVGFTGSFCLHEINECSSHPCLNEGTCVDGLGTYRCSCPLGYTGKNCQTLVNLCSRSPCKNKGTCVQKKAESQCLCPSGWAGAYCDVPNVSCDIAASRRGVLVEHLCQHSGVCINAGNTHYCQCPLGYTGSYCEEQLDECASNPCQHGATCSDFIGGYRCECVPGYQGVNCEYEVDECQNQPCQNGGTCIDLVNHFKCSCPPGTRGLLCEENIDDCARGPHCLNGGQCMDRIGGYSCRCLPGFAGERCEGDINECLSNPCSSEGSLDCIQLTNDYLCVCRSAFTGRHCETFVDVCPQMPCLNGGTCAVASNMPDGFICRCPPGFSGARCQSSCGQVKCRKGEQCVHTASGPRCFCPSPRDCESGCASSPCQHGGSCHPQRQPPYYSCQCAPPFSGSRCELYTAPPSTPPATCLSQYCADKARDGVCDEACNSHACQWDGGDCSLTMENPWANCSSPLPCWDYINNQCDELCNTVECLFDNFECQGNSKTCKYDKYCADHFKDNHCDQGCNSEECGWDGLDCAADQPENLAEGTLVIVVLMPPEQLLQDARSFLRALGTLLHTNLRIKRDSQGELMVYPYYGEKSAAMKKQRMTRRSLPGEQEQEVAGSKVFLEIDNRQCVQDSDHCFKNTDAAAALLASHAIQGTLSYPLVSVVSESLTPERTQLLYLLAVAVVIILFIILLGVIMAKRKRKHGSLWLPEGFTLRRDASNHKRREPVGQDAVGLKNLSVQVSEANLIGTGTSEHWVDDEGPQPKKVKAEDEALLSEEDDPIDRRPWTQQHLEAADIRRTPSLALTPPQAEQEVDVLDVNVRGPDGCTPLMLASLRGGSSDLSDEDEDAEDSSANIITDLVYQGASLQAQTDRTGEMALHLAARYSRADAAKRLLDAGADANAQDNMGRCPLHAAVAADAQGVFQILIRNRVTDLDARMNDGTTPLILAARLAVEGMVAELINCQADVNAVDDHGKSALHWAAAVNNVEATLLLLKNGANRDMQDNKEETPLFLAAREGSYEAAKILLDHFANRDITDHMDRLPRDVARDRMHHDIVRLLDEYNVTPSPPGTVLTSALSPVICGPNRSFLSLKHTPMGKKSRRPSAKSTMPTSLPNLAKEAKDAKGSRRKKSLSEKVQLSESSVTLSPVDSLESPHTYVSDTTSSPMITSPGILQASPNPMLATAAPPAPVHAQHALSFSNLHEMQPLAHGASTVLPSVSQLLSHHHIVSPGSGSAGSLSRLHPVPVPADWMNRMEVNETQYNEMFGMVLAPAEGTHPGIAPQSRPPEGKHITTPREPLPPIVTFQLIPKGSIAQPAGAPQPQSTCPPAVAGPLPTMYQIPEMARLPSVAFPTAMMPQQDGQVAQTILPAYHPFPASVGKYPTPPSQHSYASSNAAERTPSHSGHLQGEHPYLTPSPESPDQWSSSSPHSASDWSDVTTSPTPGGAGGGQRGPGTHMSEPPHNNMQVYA

Compound | composite z-score [1] | composite z-score [2] | composite z-score [3] | composite z-score [4] | composite z-score [5] | composite z-score [6] | composite z-score [7] | z-score [8] | composite z-score [9] | composite z-score [10]
O=C1C[C@@](C(=O)NCC(F)(F)F)(c2ccc([N+](=O)[O-])cc2)[C@@H](c2ccc(CO)cc2)N1CC12CC3CC(CC(C3)C1)C2 | 0.213 | 0.244 | 0.134 | 1.15 | 1.19 | 0.812 | 1.32 | -2.42 (inactive) | 0.724 | 0.914
CCN(CC)c1ccc(N2CC=CC34O[C@@H]5/C=C\CCC(C)OC(=O)C5[C@H]3C(=O)N(C(C)CO)[C@@H]4C2=O)cc1 (stereo not given in full) | -0.0462 | -0.362 | -0.116 | -0.244 | -1.06 | 0.168 | -0.527 | 0.355 (inactive) | -0.293 | -0.652
O=C1[C@@]23C=C(Br)[C@H](C[C@@H]2COC3)[C@@]12CO2 | -0.325 | 0.422 | -0.112 | 0.38 | 0.32 | 0.0504 | 0.0447 | -0.214 (inactive) | 0.159 | -0.268
COC(=O)[C@@]1(Cc2ccccc2)[C@H]2c3cc(C(=O)N4CCCC4)n(CCSCCO)c3C[C@H]2CN1C(=O)c1ccccc1 | 0.729 | 0.773 | 0.457 | 0.525 | 1.83 | 1.66 | 1.37 | -0.906 (inactive) | 0.894 | 0.189
COC(=O)[C@@]1(Cc2ccc(OC)cc2)[C@H]2c3cc(C(=O)N4CCCC4)n(Cc4cc(C)n(C)n4)c3C[C@H]2CN1C(=O)c1ccccc1 | 0.404 | 0.0011 | 0.37 | 1.3 | 1.76 | 2.16 | 1.33 | 0.301 (inactive) | 0.821 | 2.67
COc1ccc([Si](C)(C)[C@@H]2[C@@H](CCn3cc([C@H](O)c4ccccc4)nn3)O[C@]3(C(=O)N(Cc4cccc(N5C(=O)c6cccc7cccc5c67)c4)c4ccccc43)[C@H]2C)cc1 | 0.022 | -0.362 | -0.146 | -0.472 | -0.643 | 0.173 | 0.741 | -0.814 (inactive) | -0.0472 | -0.309
O=C(CS)NCCCCCCNC(=O)[C@@H]1C[C@@H]2C(=O)NCC(=O)N2[C@@H]1c1ccc(O)cc1 | 0.169 | -0.0906 | -0.157 | -0.505 | -0.918 | -0.75 | 0.729 | -1.15 (inactive) | -0.183 | -0.0324
CCOC(=O)C1=C[C@@H](C(C)(C)C)N(S(=O)(=O)c2ccc(C)cc2)[C@H]1c1ccccc1 | 0.401 | 0.685 | 0.0524 | 0.69 | 1.63 | 0.4 | 0.954 | -1.66 (inactive) | 1.04 | 0.206
[N-]=[N+]=NCc1ccccc1[C@@H]1OC(c2ccc(OCCCO)cc2)=N[C@]1(Cc1ccccc1N=[N+]=[N-])C(=O)NCCN1CCOCC1 | -0.0579 | 0.909 | 0.088 | 0.828 | 1.56 | 1.19 | 1.25 | 0.982 (inactive) | 1.11 | -0.213
COCC(=C=CC[C@H](O)c1cccc(OCCO)c1)C[C@H](O)COCc1ccccc1 | 0.0102 | 0.823 | -0.0602 | 0.427 | 0.276 | 1.51 | 1.31 | 0.574 (inactive) | 0.256 | -0.476
C=C(CCCC)C(=O)CC[C@H](OC(C)=O)c1ccc(OCCO)cc1 | -0.222 | -0.0212 | -0.214 | -0.253 | -0.989 | -0.189 | -0.67 | 0.38 (inactive) | -0.358 | 3.01
COc1ccc(C(O)C2C=CC3C(=O)N(c4ccccc4)C(=O)C3N2Nc2ccccc2)cc1 (stereo not given) | -0.0234 | 0.316 | 0.142 | 0.979 | 1.66 | 1.93 | 1.31 | -1.07 (inactive) | 0.531 | 0.289
O=C1N(CCS(=O)(=O)c2ccccc2)Cc2ccccc2[C@@H]2OC(c3ccc(OCCCO)cc3)=N[C@]12CCS(=O)(=O)c1ccccc1 | 0.215 | 0.675 | 0.115 | 0.507 | 1.66 | 1.46 | 1.39 | -2.06 (inactive) | 1.18 | 0.0053
C=C[C@@H](OC)[C@H](OC(=O)Nc1ccc(SC)cc1)c1ccc(OCCO)cc1 | 0.0275 | 0.363 | 0.0166 | 0.485 | 0.794 | 1.43 | 1.33 | 6.53 (inactive) | 0.574 | 0.675
COc1ccc(C(=O)Nc2cccc(CN3C(=O)[C@@]4(O[C@@H](CC(=O)N(CCO)Cc5ccccc5)[C@H]([Si](C)(C)c5ccc(OC)cc5)[C@H]4C)c4ccccc43)c2)cc1 | -0.117 | 0.741 | -0.119 | 0.079 | -0.342 | 0.585 | 1.09 | -2.55 (inactive) | -0.141 | 0.0274
C=C(C(=O)CC[C@H](OC(=O)c1ccccc1-c1ccccc1C(=O)O)c1ccccc1OCCO)C(C)C | -0.148 | 0.724 | -0.163 | 0.782 | 0.393 | 0.61 | 1.18 | -1.38 (inactive) | 0.117 | -0.0994

Reference: PubChem BioAssay
